# Bioassay records (PubChem BioAssay)
# SUMO Mot1 rescue – blocks SUMOylation pathway, rescuing yeast Mot1-301 growth | S. cerevisiae Mot1-301 growth rescue, ATP luminescence, 38.5C; percent above DMSO median, 100 means doubled | growth rescue, % at 18.8 µM | hit rate 1% among 320,000;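 active = every valid replicate shows activation above 250% relative to neutral control wells; inactive = the rest, any valid replicate at or below 250%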;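 note: OY570 slx delta 5 strain wells were the positive control but not used for scaling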
# MEKK2wt PB1 HTS – raises or lowers MEK5 binding to wildtype human MEKK2 PB1 domain | Q9Y2U5 | bead flow cytometry, Alexa488-MEK5 binding to MEKK2 WT; actives lie on both sides | binding response (% of control), % at 10 µM | hit rate 1.1% among 290,000; in the data active = binding response below about 67% or above about 130%
# CHT inh – inhibits the human high affinity choline transporter; Q9GZV3; CHT-expressing cells, membrane potential dye, choline response; hits give low values; B-score at 10 µM; hit rate 0.86% among 310,000; AID 488975;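 active = B-score over 3 SD under the library average, and starting fluorescence ratio not unusually high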;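 note: choline stimulus applied at its EC90 after an EC20 pre-addition; B-score computed on integrated fluorescence ratio after choline addition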
# CHT PAM – allosteric activators of human choline transporter CHT; CHT-expressing cells, membrane potential dye, choline EC20; hits give high values; LV-AA mutant CHT in HEK293 cells; hit rate 0.49% among 310,000; Q9GZV3; B-score at 10 µM;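 active = initial fluorescence not abnormally high and integrated response B-score, plate-corrected, over 3 SD above library mean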
# MEKK3 PB1 HTS – raises or lowers MEK5 binding to the human MEKK3 PB1 domain; bead-based flow cytometry, Alexa488-MEK5 binding to MEKK3; actives lie on both sides; 0 = blocked by unlabeled MEK5, 100 = vehicle; binding response (% of control), % at 10 µM; hit rate 1.4% among 290,000; AID 1529;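 active = binding response more than 3 SD above or below the average of its plate-row segment, actives on both sides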;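 note: Alexa488 bead fluorescence after subtracting the streptavidin-only scavenger bead signal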
# Target sequence (Q99759 whole entry, looked up, the tested form may be a part): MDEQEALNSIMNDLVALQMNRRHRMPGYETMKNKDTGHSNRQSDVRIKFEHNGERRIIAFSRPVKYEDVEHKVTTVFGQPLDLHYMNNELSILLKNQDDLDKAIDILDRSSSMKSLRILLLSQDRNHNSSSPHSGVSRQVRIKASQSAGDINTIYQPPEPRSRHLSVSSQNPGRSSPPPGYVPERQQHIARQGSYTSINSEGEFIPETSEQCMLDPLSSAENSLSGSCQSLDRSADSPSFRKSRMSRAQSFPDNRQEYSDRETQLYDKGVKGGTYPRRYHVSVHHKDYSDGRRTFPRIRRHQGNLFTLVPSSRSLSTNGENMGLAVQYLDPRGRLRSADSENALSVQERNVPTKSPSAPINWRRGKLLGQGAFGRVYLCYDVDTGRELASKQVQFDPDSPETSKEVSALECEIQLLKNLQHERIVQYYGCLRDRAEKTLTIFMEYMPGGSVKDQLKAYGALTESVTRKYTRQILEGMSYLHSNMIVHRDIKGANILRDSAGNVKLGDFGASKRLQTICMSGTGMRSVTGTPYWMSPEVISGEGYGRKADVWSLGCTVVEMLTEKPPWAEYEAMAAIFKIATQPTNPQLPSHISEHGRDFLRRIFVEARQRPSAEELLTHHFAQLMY
# MEKK2mut PB1 HTS – signal of MEK5 binding to mutant human MEKK2 PB1 domain. percent response, % at 10 µM. AID 1530. hit rate 0.35% among 290,000. bead flow cytometry, Alexa488-MEK5 binding to MEKK2 mutant; in the data active = percent response above about 24%, passing the limit was not always enough
# Numbers without * were called inactive; i = inactive; . = no result given; + = active, no number; [ ] = dose if it differs, or a comment. A selection: hits, their analogues and other compounds. The true share with any hit is near 4.1%.
SMILES,SUMO Mot1 rescue,MEKK2wt PB1 HTS,CHT inh,CHT PAM,MEKK3 PB1 HTS,MEKK2mut PB1 HTS
CS(=O)(=O)Nc1ccccc1C(=O)OCC(=O)N1CCC(c2ccccc2)=N1,-3.8,.,.,.,.,.
O=C(O)c1cccc(-c2ccc(/C=N/Nc3ccc([N+](=O)[O-])cc3)o2)c1,310.7*,91.0,i,i,99.0,-12.0
Cc1ccc(NS(=O)(=O)c2ccc(C(=O)N3CC(C)CC(C)C3)cc2)cc1 (centres undefined),225.1,.,i,10.4*,.,.
CCN(CC)CCCNc1ccc(-c2nnc(-c3ccc(OCC(C)C)cc3)o2)cn1,25.1,165.0*,i,i,106.0,36.0*
COc1ccc(N(C(=O)c2ccco2)C(C(=O)NC2CCCC2)c2cc(OC)c(OC)c(OC)c2)cc1 (centres undefined),6.6,95.0,i,i,103.0,3.0
Cc1cccc(-n2nc3c(c2NC(=O)c2ccc4c(c2)OCO4)CS(=O)(=O)C3)c1C,-3.1,92.0,i,i,95.0,-4.0
CCn1c(=O)c2cc(C(=O)Nc3ccc(OC)cc3OC)sc2c2ccccc21,+,90.0,i,i,94.0,-6.0
CCCC(c1nnnn1Cc1cccs1)N1CCN(C2CCCC2)CC1 (centres undefined),65.1,105.0,i,6.27*,102.0,4.0
COC(=O)C(C)Sc1nc2c(c(=O)n(C)c(=O)n2C)n1CCC(C)C (centres undefined),960.6*,97.0,i,i,99.0,-5.0
Cc1nn(C)c(Oc2ccc(Cl)cc2)c1C(=O)Nc1ccc(F)cc1F,312.2*,102.0,i,i,99.0,7.0
CCN(CC)S(=O)(=O)c1ccc(N2CCN(C)CC2)c(NC(=O)Nc2ccc(C)cc2)c1,-0.2,146.0*,i,i,106.0,15.0
CCN(Cc1ccncc1)C(=O)c1cc(COc2ccc(F)cc2F)on1,.,104.0,i,i,102.0,2.0
O=C(O)CSc1nnc(-c2ccccc2)o1,11.4,98.0,i,i,98.0,6.0
CCOC(=O)C1(Cc2cccc(F)c2)CCN(CC2CC2)CC1,466.0,87.0,i,i,84.0,-3.0
Cc1cc(=O)c(C(=O)O)cn1Nc1ccc(F)cc1,.,111.0,i,i,108.0,7.0
COc1ccc2[nH]c(C)c(CCNC(=S)Nc3cc(C)cc(C)c3)c2c1,-11.9,100.0,i,i,104.0,-4.0
Cc1c(NC(=O)C(C)OC(=O)CCOc2ccccc2)c(=O)n(-c2ccccc2)n1C (centres undefined),16.7,.,i,i,.,.
COCC(=O)Nc1cc(C(=O)Nc2cccc(C)c2C)ccc1Cl,-6.9,96.0,i,i,92.0,-4.0
O=C(Nc1ccc(Nc2ccncc2)cc1)c1ccc(Nc2ccnc3ccc([N+](=O)[O-])cc23)cc1,.,72.0*[inhibitor],.,.,61.0*[inhibitor],-13.0
Cc1nc2c3ccccc3n(Cc3ccccc3F)c2s1,24.2,95.0,i,i,100.0,-2.0
COCCN(C(=O)COC(=O)CCSc1ccc(F)cc1)c1c(N)n(Cc2ccccc2)c(=O)[nH]c1=O,66.1,.,i,i,.,.
COc1ccccc1NC(=O)c1ccc(-c2ccc(Br)cc2)o1,275.9,100.0,i,i,104.0,3.0
CCOc1ccc2nc(N(CCN(CC)CC)C(=O)/C=C/c3cccs3)sc2c1,16.5,157.0*,i,i,109.0,16.0
COC(=O)c1ccc(Cn2cc([N+](=O)[O-])cn2)cc1,-8.3,102.0,i,i,104.0,9.0
COc1ccccc1-c1cc(C(F)(F)F)nc(S(=O)(=O)CCCC(=O)N2CCOCC2)n1,11.0,100.0,-5.1*,i,100.0,6.0
SMILES,SUMO Mot1 rescue,MEKK2wt PB1 HTS,CHT inh,CHT PAM,MEKK3 PB1 HTS,MEKK2mut PB1 HTS
O=C(NCc1ccc2c(c1)OCO2)c1cccc([N+](=O)[O-])c1,717.8,100.0,i,i,100.0,6.0
CC(C)(C)c1ccccc1OCCOCCNCc1ccccc1,-8.5,112.0,i,i,100.0,2.0
COc1cccc(/C=C/c2nc3c(cnn3-c3ccccc3)c(=O)[nH]2)c1,-15.6,.,i,i,87.0,93.0*
O=c1c2ccccc2oc2ccc(-c3ccc4[nH]ccc4c3)cc12,-3.1,127.0,i,i,113.0,6.0
O=c1c2c3c(sc2ncn1/N=C/c1ccc([N+](=O)[O-])o1)CCCC3,289.6*,103.0,i,i,106.0,12.0
Cc1ccc(F)cc1NC(=O)COC(=O)COc1ccc(C#N)cc1,-10.5,.,i,i,.,.
O=c1oc2ccccc2c(N2CCCC2)c1CN1CCCC1,7.4,99.0,i,i,92.0,-1.0
C=CCn1c(C)cc(C(=O)COC(=O)c2ccc(N)c([N+](=O)[O-])c2)c1C,771.2*,88.0,i,i,85.0,-4.0
CCN(CC(=O)NC(=O)NC1CCCC1)Cc1ccccc1,-3.5,.,i,i,.,.
Cc1cc(C)nc(-n2nc(C)cc2Nc2ccccc2)n1,-2.1,105.0,-5.23*,i,103.0,7.0
COc1ccc(C2CCCN2CC(O)COc2ccccc2C(C)C)cc1 (centres undefined),10.9,125.0,i,10.2*,107.0,13.0
Cc1ccc2c(c1)c1c(n2CC(O)CNC(C)(C)C)CCCC1 (centres undefined),.,158.0*,.,.,116.0,15.0
COc1ccc(CC(=O)NC2CC(C)(C)NC(C)(C)C2)cc1,48.6,92.0,i,i,104.0,-3.0
O=C(NCc1ccco1)c1ccc(N2CCCC2=O)cc1,12.2,111.0,i,i,108.0,5.0
C/C(=N\Nc1nc2ccccc2s1)c1ccc2c(c1)OCO2,-2.1,105.0,i,i,103.0,-1.0
NS(=O)(=O)c1ccc(-c2ccc(/C=N/NC(=O)c3ccc([N+](=O)[O-])cc3)o2)cc1,311.1*,103.0,i,i,100.0,2.0
COc1cccc(/C=N/NC(=O)c2ccc(COc3ccc(Cl)cc3Cl)o2)c1,321.8*,110.0,i,i,119.0,9.0
CC(=O)c1cccc(OCC(O)CNCCc2ccc(Cl)cc2)c1 (centres undefined),-14.4,115.0,i,i,103.0,22.0
O=C(CCCN1C(=O)/C(=C\c2cccs2)SC1=S)NNC(=O)c1ccncc1,28.0,89.0,i,i,95.0,-11.0
COc1ccc(C(CNC(=O)c2oc3ccc(C)cc3c2C)N2CCCCC2)cc1 (centres undefined),.,125.0,i,i,105.0,9.0
O=C(NCCCN1CCCC1)C1CCN(C(=O)c2cc3sccc3n2Cc2ccc(F)cc2)CC1,40.7,168.0*,i,i,109.0,28.0*
Cc1cc(C)n(-c2ccc(NC(=O)C3CCCCN3C(=O)c3sccc3C)cc2)n1 (centres undefined),64.0,103.0,i,i,102.0,7.0
OC(COc1ccc(Br)cc1)CN1CCC(Cc2ccccc2)CC1 (centres undefined),92.6,135.0*,i,i,103.0,17.0
Cc1noc(C)c1COc1ccc(C(=O)N2CCC(C(N)=O)CC2)cc1,146.9,.,.,.,.,.
